This is a sample that favours compounds with a hit; in the whole collection about 2.3% have one here.
MCL1-BIM inh = MCL1-BIM-BH3 interaction inhibition (human). AID 2057. inhibition, % at 10.9 µM. hit rate 0.68% among 320,000. GST-MCL1 / FITC-Bim-BH3 fluorescence polarization. Q07820;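 active = inhibition above the mean inhibition of all tested compounds plus 3 SD, set per campaign, cut at about 40% in these data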;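 also: higher means more loss of mP so more displacement of Bim peptide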
Target sequence (Q07820 whole entry, looked up): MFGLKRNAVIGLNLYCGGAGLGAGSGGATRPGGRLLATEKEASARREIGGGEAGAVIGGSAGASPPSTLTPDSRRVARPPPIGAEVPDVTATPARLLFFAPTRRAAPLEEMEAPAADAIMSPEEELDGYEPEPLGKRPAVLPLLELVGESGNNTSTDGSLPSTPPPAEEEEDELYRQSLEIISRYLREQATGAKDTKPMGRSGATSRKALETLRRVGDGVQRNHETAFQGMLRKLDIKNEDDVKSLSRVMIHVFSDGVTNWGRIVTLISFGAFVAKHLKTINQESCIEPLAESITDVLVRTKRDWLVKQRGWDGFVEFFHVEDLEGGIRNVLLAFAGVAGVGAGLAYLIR
Mcl1 Noxa PPI = Mcl-1/Noxa interaction inhibition. hit rate 1.5% among 220,000. AID 1022. TR-FRET Mcl-1/Noxa peptide binding, 2 h. Q07820. inhibition, % at 21.7 µM;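 active = compounds that cut the protein-peptide binding signal by more than 50% relative to plate controls in a single-dose test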;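 also: His-tagged Mcl-1 with rhodamine Noxa BH3 peptide and terbium anti-His antibody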
Bim-Mcl-1 = disrupts Bim peptide binding to human Mcl-1. Q07820. Bead-based flow cytometry, Bim peptide-Mcl-1 binding. inhibition, % at 10 µM. hit rate 0.1% among 190,000. AID 1009; in the data active = inhibition above about 40%
Bcl-xL primary = blocks human Bcl-xL binding to Bim BH3 peptide; Q07817; GST-Bcl-xL / FITC-Bim BH3 peptide fluorescence polarization; inhibition, % at 10.9 µM; hit rate 0.7% among 320,000; AID 2129;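 active = inhibition above the mean of all tested compounds plus 3 SD, cutoff set per campaign, cut at about 30% in these data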;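 also: inhibitors lower millipolarization by displacing the labeled peptide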
Mcl1 Bid PPI = disrupts binding of human Mcl-1 to Bid peptide; Q07820; TR-FRET Mcl-1/Bid-Dy647 peptide binding, 1536-well; inhibition, % at 21.7 µM; hit rate 0.97% among 220,000; AID 1021;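 active = compounds that cut the binding signal by more than half at the single screening dose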;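 also: His-tagged Mcl-1 with europium anti-His antibody binding Bid BH3 peptide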
GLD-1 RNA inh = GLD-1-TGE RNA interaction inhibition (C. elegans) | purified GLD-1 + fluorescein TGE RNA, fluorescence polarization | hit rate 0.44% among 320,000 | Q17339 | inhibition, % at 5.96 µM;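 active = percent inhibition above a per-plate cutoff, the plate mean of test compounds plus 3 SD, cut at about 30% in these data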
Of the large screens only hits and unclear results are named; the others gave an inactive call.

Cc1cc(OCC(O)CN2CCc3ccccc3C2)ccc1Cl (centres undefined)	none (no result: Mcl1 Noxa PPI, Bim-Mcl-1, Mcl1 Bid PPI)
COc1ccc(N=Nc2ccc(O)c3ncccc23)cc1	Mcl1 Bid PPI 73 (no result: Bim-Mcl-1)
COc1cc(OC)c(OC)cc1/C=C1\Oc2cc(OCC(=O)N3Cc4ccccc4C[C@H]3C(=O)O)ccc2C1=O	none (no result: Mcl1 Noxa PPI, Bim-Mcl-1, Mcl1 Bid PPI)
CCN(CC)CCn1c2c(c(SCC(=O)Nc3cc(OC)cc(OC)c3)nc1=O)CCC2	none (no result: Mcl1 Noxa PPI, Bim-Mcl-1, Mcl1 Bid PPI)
COC(=O)c1cc(C(=O)c2cc(F)ccc2O)cn2c(=O)c3c(C)c(C)sc3nc12	none (no result: Bim-Mcl-1)
C=CC(=O)NCC1OCCc2ccccc21 (centres undefined)	none
COc1ccc(S(=O)(=O)Oc2ccc3c(c2)O/C(=C\c2cccnc2)C3=O)cc1	none
CCOC(=O)c1sc2nc3c(SCC(=O)O)cc(C(=O)c4ccccc4O)cn3c(=O)c2c1C	Mcl1 Noxa PPI 66
COC(=O)CC1Sc2ccccc2NC1=O (centres undefined)	none
Cc1sc2nc3c(SC(C)C(=O)O)cc(C(=O)c4ccccc4O)cn3c(=O)c2c1C (centres undefined)	none
COc1cc(/C=N/NC(=O)c2cccc([N+](=O)[O-])c2)cc(OC)c1O	Mcl1 Noxa PPI 67.5
CCC(=O)Oc1ccc2c(=O)c(-c3ccc4ccccc4n3)c(CC)oc2c1C	Mcl1 Noxa PPI 82.3
Cc1occc1C(=O)N/N=C/C=C/c1ccc(N(C)C)cc1	none (no result: Mcl1 Noxa PPI, Bim-Mcl-1, Mcl1 Bid PPI)
COC(=O)/C=c1/sc2nc3ccccc3n2c1=O	none
CCOC(=O)CSc1nc(N)c(C(=O)Nc2ccc(N(C)C)cc2)s1	Mcl1 Noxa PPI 90
COc1ccc(NC(=O)Nc2cccc3c2O[C@H](CN(C)Cc2ccc(-c4ccccc4)cc2)[C@@H](C)CN([C@H](C)CO)C3=O)cc1	none (no result: MCL1-BIM inh, Mcl1 Noxa PPI, Bim-Mcl-1, Bcl-xL primary, Mcl1 Bid PPI)
COc1cc(/C=N/NC(=O)c2ccoc2C)cc(OC)c1O	Mcl1 Noxa PPI 57.1
ClCC1=Nc2cccc3cccc(c23)N1	Mcl1 Noxa PPI 58 (no result: Bim-Mcl-1)
COc1cc(/C=C2\SC(=O)N(Cc3ccc(F)cc3)C2=O)cc([N+](=O)[O-])c1O	Mcl1 Noxa PPI 97.3 (no result: MCL1-BIM inh, Bcl-xL primary, GLD-1 RNA inh)
COc1ccccc1COCC(O)CNCC1(N2CCCCC2)CCCCC1 (centres undefined)	Mcl1 Bid PPI 62.2
c1ccc2c(c1)nc(N1CCOCC1)c1nnnn12	Bcl-xL primary 43
CCN1C(=O)/C(=C/c2cccs2)SC1=Nc1ccc(OC)cc1	Mcl1 Bid PPI 97.2
Nc1nc(N)c2cc(Sc3ccc4ccccc4c3)ccc2n1	Mcl1 Noxa PPI 84.3 (no result: Bim-Mcl-1)
CCOc1ccc(CNC(=S)N/N=C\c2ccc([N+](=O)[O-])cc2)cc1	Mcl1 Noxa PPI 54.0
CCC(C)(C)NC(=O)C(c1ccccc1Cl)N(Cc1cccnc1)C(=O)CCC(=O)Nc1cc(C)on1 (centres undefined)	none (no result: Mcl1 Noxa PPI, Bim-Mcl-1, Mcl1 Bid PPI)
Cc1ccc(-c2csc(Nc3ccc(S(N)(=O)=O)cc3)n2)o1	Mcl1 Noxa PPI 64.2
CCOC(=O)c1snc(-c2ccc(F)cc2)c1N	Bim-Mcl-1 66
Cc1ccc(CS(=O)(=O)Cc2ccc(C(=O)NC3CCCC3)o2)cc1	none (no result: Mcl1 Noxa PPI, Bim-Mcl-1, Mcl1 Bid PPI)
CCS(=O)(=O)NCc1ccc2c(c1)cc(C)n2C	Mcl1 Bid PPI 70
O=c1/c(=C\c2cc([N+](=O)[O-])cc([N+](=O)[O-])c2O)sc2nc3ccccc3n12	Mcl1 Noxa PPI 105.2, Mcl1 Bid PPI 91.2
CCN(C(=O)COC(=O)CCNS(=O)(=O)c1ccccc1F)c1c(N)n(Cc2ccccc2)c(=O)[nH]c1=O	none (no result: MCL1-BIM inh, Mcl1 Noxa PPI, Bim-Mcl-1, Bcl-xL primary, Mcl1 Bid PPI)
Cc1ccc(C(=O)C2CCN(CC(=O)NC3CCCC3)CC2)cc1	none (no result: Mcl1 Noxa PPI, Bim-Mcl-1, Mcl1 Bid PPI)
CC(C)CN(C1CCS(=O)(=O)C1)S(=O)(=O)c1ccc(C(C)C)cc1 (centres undefined)	none (no result: Mcl1 Noxa PPI, Bim-Mcl-1, Mcl1 Bid PPI)
COc1cc(Cl)c(C)cc1NC(=O)COC(=O)C1=COCCO1	none (no result: Mcl1 Noxa PPI, Bim-Mcl-1, Mcl1 Bid PPI)
Oc1ccccc1C1Nc2cccc3cccc(c23)N1	Mcl1 Noxa PPI 98
